The campaign covered roughly 53,000 sequences. About 3,700 (7%) were called active. This is one part of a sample in which actives are shown more often than they occur. A number with no mark means an inactive call.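 The calls were made as follows: active = gene knockdowns whose robust z-score for IL-1 alpha signal is at least 2 or at most -2, so actives lie on both sides; inactive = the rest.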

A short description of this assay: Components of the Cytosolic LPS Sensing Pathway: Gene Identification via Genome-wide siRNA Screen.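 Also: robust z of the log signal after scaling to non-targeting control siRNA wells of the plate.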 To be noted: RAW264.7 macrophages, IL-1a HTRF, actives lie on both sides, screened at 100 nM (by protocol), cells primed 5 h with Pam3CSK4 first. The method, boiled down:
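RAW264.7; siRNA 100 nM final, RNAiMAX, 48h 37 degrees C; Pam3CSK4 5 h; LipidA + TransIT-TKO 24 h; IL-1a HTRF; CellTiter-Glo viability; robust z vs negative-control median.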
(In general: Time-resolved FRET reads energy transfer from a long-lived donor to a nearby acceptor.)
As to GGCAACAUGACAAUUGUGGTT against Olfr1215, the z-score is -0.00863. Then GGUCCAGCAUUUGAAAUUATT against Moap1, with 0.291; and GGCAGUCAACAAAGAAGACTT against Metap1d, with -0.711. Under GGAACAAGGAAGUUACAGGTT against Olfr30 stands -1.06; under GGAAAUGCCAUCGUCAUUUTT against Gpr1, 2.66 (active). Then GGCUCCAACAUAGAAAUGATT against Tpbpa, with 0.38; and GCCCUAUUCCCAACUAUUCTT against Nefl, with -0.481; and “GGGCUGUUCUACUUAGUUATT against N6amt1”, with 0.573. With “GGCAUGACAUGUAGAUGGCTT against Aldh3b3”, the z-score was 2.17 (active). For the sequence GGAGAGGAAAAUUGUAUUUTT against Alox12, the z-score was -0.037. With GCGGCUUAGUCCAUCAGGATT against Aplf, the z-score is 0.819. As for GGACAUUUCUAUGUCUUUGTT against Cpt2, the z-score was 3.35 (active). Under GGGCUUUCCUCAAGGUAGUTT against Olfr62 stands -1.39. Take GGGUGUGGCUGACUUUGAUTT against Otof: the z-score is -0.429. Turning to GGACUUUCUUAACUACACUTT against Slc2a3, the z-score is 0.865. With GGACCGAUUAAGGAAGGAATT against Ppp1r1a, the z-score was 2.49 (active).

For the sequence CGGUGGAAAUACCAGGAUGTT against Tshb, the z-score was 0.406. With GGUCUUGCAUGUCUCUGAGTT against Lrrc47, the z-score was -1.45. As to GGCUCAUGUAAGAUAAUUATT against Kcns3, the z-score is -1.03. As for CCCACUUUCUUUGAUAACUTT against Bcl2l11, the z-score is 0.585. Under GCUUAAUUUCAUUUCAAGGTT against B3gnt5 stands 0.496; under GCCUGUGCCUUUUGAAUUCTT against Brox, -0.0201. Then GGUCAAUUGUCCAUAUGACTT against Tox3, with -2.24 (active). Under GGUGGGCUACGAACUAAAGTT against Prpf31 stands 0.664; under CCUUACCCAGCAAUAAAAATT against Thegl, 0.379; under GGCCAGGUAACUCUUACAATT against Trpv1, 1.12. Consider GCUAAAUUCAGCUGAGGCUTT against Kdm4d, for which the z-score was -0.217. Then GGACAAACGGGAAAAGAAGTT against Sprr2d, with -2.04 (active); and CCCAUGCUUGGAAUAAUUATT against Man1a, with 0.00246. As for GCGAUAUUUCAAGAGAAGCTT against Evc2, the z-score was -0.372. Then GCCAACCAAAACCUAAGCATT against Gjc1, with -1.44; and GGACUUCUCAUCCUAUUUATT against Iah1, with -0.638. For the sequence GGGAAAAAUAUCAGUUAUGTT against Khdrbs1, the z-score is 0.465.

For UGUGGUGAACCCAAUGCACTT against Klk1b22, the z-score is -3.28 (active). “GGCCUCAGCUCACAACAAATT against Sf3b4”: the z-score is -1.71. Under GGCAGAACCCACUGAGAAATT against Pakap stands -0.349; under GGAUUGGAUAUUGAGAAGGTT against Rexo2, -1.72. As for “GGCCACUGAUCAACUAAAGTT against Zfp110”, the z-score is 2.27 (active). For CCUGCUCUAGAGAAGAAGUTT against Naxe, the z-score was 0.879.

On to CGACUGUCGUUUGUUGAUGTT against Tktl2, for which the z-score was -0.766.

Consider GGGUGUGACGAUUCUCACCTT against Olfr800, for which the z-score is 0.705.

As for GGCUCAACGGGAUUACUUUTT against Pgd, the z-score was -0.578.

Regarding GGAGAUGAACCAUUAUGUCTT against Mycbp, the z-score is -2.03 (active). For the sequence CCUAGAGCCGUGUGCAUACTT against Plp2, the z-score is 0.891. Under “GGCUUCCUUUUUGAAGCUATT against Slc35b4” stands 0.258; under GGGAAGUUUCUUGAAGCACTT against Rfxank, 0.103; under GCGAGUGACACAUCUUCUCTT against Klhl7, 0.467. Then CCAUAAUAGAGGCAAUUACTT against Wscd1, with 0.302; and GGACUGCUUUUUUUACUCATT against Mta2, with -2.07 (active).

Turning to GGAAAUUCGUGCAUGAAGATT against Sgsm2, the z-score is -1.31. For GGGCCUUCUGAUUUAAAAGTT against Slc43a3, the z-score is -1.01. Under CCUGAUCUUAAACAAAGAATT against 2610507B11Rik stands -0.742. In the case of GGGCAACGAGCUGUUCAAATT against Unc45a, the z-score is 1.71.

In the case of GGAGCAAAAUUCACAGUCUTT against Bcl7a, the z-score is -0.25. Then GGAAAAAGGAGGGUUUAGCTT against Tm4sf5, with 0.418; and GGAAGUUUUUGAGAAUGGGTT against Ppp3cc, with -0.38; and GGAACCUAUGGAAGGCGUATT against Ino80b, with 2.64 (active). As for CCGGACCAUCUUCGACAGUTT against Pmepa1, the z-score was -0.783. Under GGAGUUGGUUCUGUGUUAUTT against Tcf7l2 stands -0.271; under GGCACAGAGAACAAUACUUTT against Npy5r, -0.128. On to GGGUUCUGCAUGUUGAUUCTT against Chm, for which the z-score is -0.853. On to CCAGACAUUUGAUAGCCAUTT against Fam241a, for which the z-score was -1.42. Under GGCAGCAGCACUGAUUACUTT against Gjc2 stands -2.17 (active); under GCCUGUCAACUACCCAUAUTT against Ergic3, -1.13.

For GGAGACUUUCCAUUUGAAGTT against Fnbp1l, the z-score is -0.188. Under GGAGAAACUGGACAACCUGTT against Eno2 stands 4.12 (active); under GGAACAAAUUCUGGAGUUGTT against Zfp287, 0.791. Then GGAGUGUUUUACCUCUUUCTT against Nudt13, with 0.911; and CCUUGUGCCAAAUACUUCATT against Inava, with -0.00772; and GCAGAGACUACUUAGCAAGTT against Adprm, with 2.29 (active).

For GCUUGAUAGGGAACUUAAUTT against Olfr805, the z-score was -1.57. Then GGUAUUGGGCCAUUGGUUGTT against Mapkapk3, with 0.705.

For the sequence CCAUAUAUGAUAGGAAACUTT against Pon2, the z-score is -0.288. Under GGUCUUGUGGUGGUACUACTT against Elovl2 stands 1.77; under GGUCAUCUCCAAACCCUCCTT against Rbpj, 1.51. On to GGUGAAACCUGUCAUUCACTT against Dcdc2a, for which the z-score is -0.405. Turning to GGCAAACAUUUCAAAUACATT against Tgm4, the z-score is 2.12 (active). Then CCAAGUUAGUCUGCGUAUUTT against Zfp979, with -0.52. Under CCCUCUACACUAUACCACATT against Olfr347 stands -0.498.

With GCAAUCACCAAAUCACUAGTT against Fstl1, the z-score was -0.123. For the sequence GCAAGAUGGUAUCAGCAGATT against Sde2, the z-score was -2.1 (active). Turning to GGGUAAGAGUUACAGAAUATT against Serpinb8, the z-score is -0.0947. Under GCCUAUCGAAAAGUCUUGGTT against Adcyap1 stands 0.875; under GGUCUGAUACCUCAUUCCATT against Il22ra2, -1.21.

With GGCCAUGAAUAUGGAGUCCTT against Cptp, the z-score was 0.623.

Turning to GGACACCACCAAUCUUGACTT against Arsg, the z-score is -1.57.

Regarding GCCGUUAAACAGUUCUCCCTT against Cyb561a3, the z-score is -0.455. As to GGACAAUGUGGACUUUGAUTT against Edem2, the z-score was -2.33 (active). Under GGCCACAGAUCUUCUGGUGTT against Calml4 stands 1.08; under GCCAAAUGGUGUCAAUAUUTT against Rab33a, 0.277; under GGUGGAUUCUAUUAAAUGCTT against Gm14461, 0.462. Then CCCACCUUAUGGGACAAAATT against Hlf, with 2.05 (active). GGAUCACUCUAAUUCAGAUTT against Fcamr: the z-score is 1.93. Take GGUCCUUUACAUGAACCGCTT against Vps18: the z-score is -0.661.

For the sequence “GGAAAUGAUACCUUACCACTT against Zfp715”, the z-score was 0.162.

GGAGCUCUAAAAUUGACUUTT against Zfp92: the z-score is 1.17. Consider CGUGGAAAGAAAAUUAUCATT against Psmd11, for which the z-score was -2.21 (active). Take GGCAGUCAAUAGUGGCCUGTT against Bcor: the z-score was 1.12.

For GGAUGAAAACACUGAAUACTT against Olfr644, the z-score is -0.714. Turning to GGACAGCUCUCUUUAGUCUTT against Erf, the z-score is -1.78. Under GGGUUAUGGACACUACCCATT against Tnk1 stands -1.84; under GCGCCUUAACCAAGAAGUUTT against Cox18, 2.84 (active); under GCAACAUAUGGUAUACUGUTT against Mdm4, 1.41. Regarding GGGCUACUUCCUGACUAAATT against Ube2s, the z-score is -0.505. Under GGGCGGUUCAAAAGGUCAGTT against Cacnb1 stands 2.27 (active); under GAGAAACUAUGGCUGAAAATT against Klk1, 0.439. Under GGAAGAAGUCAGAUGUGGATT against Radil stands -0.315.

The record behind these values is PubChem BioAssay AID1508600 (Functional Genomics Laboratory (NCATS/FGL), 2020).
